Sampled rows, rich in hits. Any-hit rate of the full collection: about 20%.
Shiga toxin inh – Shiga toxin inhibition. Vero cells, Shiga toxin protein synthesis inhibition reporter. inhibition, % at 38.7 µM. 290,000 tested, 9.2% active. AID 2315; in the data active = inhibition mostly above about 28%, no sharp cut-off; inactive = mostly below about 43%; also: 0% is about no effect
HCMV antiviral – blocks human cytomegalovirus replication; activity change, negative = inhibition, % at 57.5 µM; HFF cells, HCMV-luciferase reporter, 72 h; active compounds read low; AID 1259415; 410,000 tested, 4.5% active; in the data active = activity change below about -60%; inconclusive = no clear call, values can overlap the other calls; inactive = above about -39%; also: % is scaled to controls: 0 for no effect and ±100 for the full control effect
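Two compound doses tested in HFFs infected with HCMV-luciferase, MOI 1 PFU/cell, 72 h at 37C. Lysate luminescence read with OneGlo; data normalized against buffer-only and 10uM Salinomycin inhibitor controls.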
Pf growth 48h – P. falciparum growth inhibition at 48 hours (one generation) | AID 504832 | Potency, µM (titrated, usually from 28.7 µM), for inactives: top-dose activity change, negative = inhibition, hits mostly inhibitors | 310,000 tested, 5.9% active | P. falciparum luciferase growth in erythrocytes, 48 h; also: potency is read from the fitted curve at half-maximal effect; % is scaled to controls: 0 for no effect and ±100 for the full control effect
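Erythrocytes infected with P. falciparum carrying an integrated firefly luciferase reporter (2% hematocrit, 0.1% parasitemia final) were exposed to compounds in RPMI 1640 with 0.5% Albumax at 37 C, 5% CO2. Growth inhibition was scored as reduced luminescence.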
Pf growth 96h – P. falciparum growth inhibition at 96 hours. P. falciparum luciferase reporter growth, 96 h. Potency, µM (titrated, usually from 28.7 µM), for inactives: at the highest dose activity change, negative = inhibition, usual class: inhibitors. 320,000 tested, 6.9% active; also: potency is read from the fitted curve at half-maximal effect; % is scaled to controls: 0 for no effect and ±100 for the full control effect
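Two parasite generations (96 h, 37 C, 5% CO2) of compound exposure in infected erythrocytes (0.05% parasitemia, 2% hematocrit). Luciferase-reporter P. falciparum; decreased luminescence indicates inhibited growth, aimed at apicoplast-acting delayed death.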
CHX counter – counter-screen hit for Shiga toxin inhibitors, cycloheximide; cell reporter, cycloheximide protein synthesis inhibition counterscreen; max response, %; 300,000 tested, 12% active; AID 2314; in the data active = max response mostly above about 13%, no sharp cut-off; inactive = mostly below about 14%; also: read at 38.3 µM for the half of the compounds with a filed dose; 0% is about no effect
* = called active by the depositor; i = inactive; u = inconclusive; x = no result shown; ! = repeats disagree; [ ] = another dose, or the depositor's remark. Unless noted, calls follow the shape of the dose curve; as a rule, active = well fitted inhibition curve with a large enough effect; inconclusive = small, poorly fitted or top-dose-only effect, or another doubt; inactive = no such curve, though single readings can be large or run the other way.

SMILES | Shiga toxin inh | HCMV antiviral | Pf growth 48h | Pf growth 96h | CHX counter
CC1CN(C(=O)CCC(=O)NCc2ccccc2)c2ccccc2S1 (centres undefined) | 6 | -10 | 4% | -10% | -1
CCOC(=O)c1c(NC(=O)COC(=O)Cn2c(C(F)(F)F)nc3ccccc32)sc(C)c1C | -7 | -15 | -4% | 45% | -2
COc1cccc2cc(CC(=O)c3ccc(C)cc3C)c(=O)oc12 | 73* | -20 | -10% | -6% | 55*
O=[N+]([O-])c1cccc(/C=C/c2ccncc2)c1 | 37 | -4 | -20% | 10% | 22*
Cc1cc(=O)oc2cc(OCC(=O)OC(C)C(=O)NC3CCCC3)ccc12 (centres undefined) | -10 | 17 | u | 18% | 0
COc1ccc(C(=O)OCC(=O)N2CCN(C(=O)c3ccco3)CC2)cc1OC | x | -13 | x | x | x
CN1CCN(C(CNC(=O)Nc2ccc(Cl)cc2)c2ccc(F)cc2)CC1 (centres undefined) | 8 | -25 | u | u | 15
Cc1ccc(C(=O)Nc2ccccc2SCC2CSc3nc4ccccc4c(=O)n32)cc1 (centres undefined) | 7 | -85* | u | u | -3
CC(C)(c1ccccc1)c1ccc(OCC(O)CNC2CCN(Cc3ccccc3)CC2)cc1 (centres undefined) | -28 | -113* | 3.3µM* | 2.1µM* | -6
O=C(c1cccs1)c1ccc(-c2cccs2)s1 | 36 | 11 | -20% | u | 30*
Cc1nn(C)cc1C(=O)/C=C/c1ccc([N+](=O)[O-])cc1 | 4 | -28 | 13µM* | 4.7µM* | 11
CC(Oc1ccc(F)cc1)C(=O)Nc1nc(-c2ccccn2)cs1 (centres undefined) | x | -90* | 2.6µM* | 2.3µM* | x
CN1C(=O)N(CC(=O)Nc2cccc(S(=O)(=O)N(C)c3ccccc3)c2)C(=O)C12CCCCC2 | x | -19 | 15µM* | u | x
Cc1cccc(NC(=O)Nc2cc(C)on2)c1 | 71* | 52 | 52% | -4% | 39*
O=C(CSCCO)Nc1ccc([N+](=O)[O-])cc1 | 18 | -13 | 6% | 1% | -2
O=C(CCC(=O)N1CCOc2ccc(Cl)cc21)NCc1ccccc1 | -2 | -35 | -14% | 12µM* | -3
Cc1ccc(CNC(=O)Cn2c(=O)n(-c3ccc(C)cc3)c(=O)c3c2c2cc(C)ccc2n3C)cc1 | x | 19 | x | x | x
Cc1c(C(=O)NCc2ccc(F)cc2)sc2nc3n(c(=O)c12)CCC3 | x | -8 | x | x | x
CC(=O)c1ccc(NC(=S)N(C)C2CCN(C)CC2)cc1 | -3 | 24 | 6% | 2.1µM* | -1
CC(C)CCCC(C)N (centres undefined) | x | x | -1% | -7% | x
COc1ccc(-c2nnc(N(C)C(=O)c3ccno3)s2)cc1 | 60* | 140 | 109% | u | 26*
CCOC(=O)c1c(C)[nH]c(C)c1S(=O)(=O)N1CCC(C(=O)Nc2ccc(C)cn2)CC1 | x | -11 | x | x | x
Cc1occc1C(=O)N/N=C/C=C\c1ccccc1[N+](=O)[O-] | 70* | -75* | -1% | -16% | 30*
Cc1ccc(NC(=O)C2CCN(c3nc4ccccc4[nH]3)CC2)cc1Cl | x | 0 | x | x | x
CCCCN(C)c1nc(-c2ccco2)c2c(c1C#N)CC(C)(C)OC2 | 15 | 19 | x | 2.9µM* | -4
SMILES | Shiga toxin inh | HCMV antiviral | Pf growth 48h | Pf growth 96h | CHX counter
COc1ccc(/C=C/C(=O)NCC(c2ccc(F)cc2)N2CCOCC2)cc1OC (centres undefined) | -3 | 5 | 8.3µM* | u | 5
CC(=NO)c1cc(Br)c2cccc3c2c1CC3 | x | 15 | x | x | x
Cc1cc(C(C)(C)C)cc(C)c1C[n+]1ccc2ccccc2c1 | -6 | -96* | 1.2µM* | 1.3µM* | -10
CC(=O)Nc1ccc(NC(=O)CC2SC(=O)N(CC(=O)c3ccccc3)C2=O)cc1 (centres undefined) | 4 | 91 | 6% | 10µM* | 2
Cc1cc(Nc2ccc(F)c(F)c2)nc(-c2ccccc2O)n1 | -7 | -37 | u | u | -3
CC1(C)N=C(N)N=C(N)N1c1ccc(OCC(=O)N2CCOCC2)c(Cl)c1 | x | -101* | x | x | x
CCc1ccc2ncc(S(=O)(=O)c3ccc(Cl)cc3)c(N3CCN(CC)CC3)c2c1 | x | -40 | x | x | x
COc1ccc(NC(=S)N/C(=N/CS(=O)(=O)c2ccccc2)c2ccccc2)cc1 | 70* | -2 | 209% | 14% | 35*
CC(C)NC(=O)c1cc2c(s1)CCCC2 | 44* | -18 | 33% | 36% | 18*
CCC1CN(C(=O)Nc2cc(C)ccc2OC)c2cc(Cl)ccc2O1 (centres undefined) | x | -61* | x | x | x
CC(C)[C@H](NC(=O)OCc1ccccc1)C(=O)OCC(=O)NC1(C#N)CCCC1 | -1 | u | 6% | -23% | 9
CCn1cnc2sc(C(=O)Oc3ccc(Br)cc3)c(C)c2c1=O | 64* | -31 | 54% | 2.9µM* | 30*
COc1cc(/C(C)=N\NC(=O)CSc2nc3ccccc3n2C)ccc1O | -11 | -13 | -16% | -3% | 1
CCOc1ccc(NC(=O)CSc2nc3c(oc4ccccc43)c(=O)n2-c2ccccc2C)cc1 | x | -82* | x | x | x
COCCOc1ccc(C(F)(F)F)cc1NC(=O)COC(=O)c1cc([N+](=O)[O-])ccc1N1CCOCC1 | -12 | u | u | 9.3µM* | 2
O=C(Nc1ccc(F)cc1)Nc1csc2c1CCCC2 | x | -22 | x | x | x
COc1ccccc1NC(=O)Nc1ccncc1 | 34 | -1 | 11% | u | -1
O=C(Nc1ccc(F)cc1)c1ccc(Br)c(S(=O)(=O)N2CCOCC2)c1 | 28 | -27 | u | 4% | 8
CC(C)(C)c1nc(CN2CCCCC2)cc(CN2CCCCC2)c1O | -12 | 3 | 9.3µM* | u | -2
COc1ccc(OCc2cc(C(=O)N(C)C(C)c3ccon3)no2)c(Cl)c1 (centres undefined) | 73* | -93* | 44% | u | 34*
CC(C)OC(=O)/C(C#N)=C\c1cccnc1 | -9 | 10 | 21% | 12% | 8
O=C(NCc1ccccc1)Nc1cccn(Cc2c(F)cccc2Cl)c1=O | -6 | -74* | -24% | -39% | 5
O=C(CCCCCN1C(=O)c2ccccc2C1=O)Nc1ccc(C(=O)O)cc1 | -4 | -24 | 3% | 22% | 3
COc1ccc(CC(=O)Nc2ccc(-c3nnc(-c4ccccc4)o3)cc2)cc1OC | 10 | 19 | -5% | x | 15*
CCCCN1C[C@H](CO)Oc2cccc(F)c2S1(=O)=O | x | 9 | x | x | x
SMILES | Shiga toxin inh | HCMV antiviral | Pf growth 48h | Pf growth 96h | CHX counter
COc1ccc(C(=O)N/N=C(\C)CC(=O)Nc2ccc3c(c2)OCO3)cc1 | 55* | -5 | -1% | 14% | 37*
O=C(Nc1ccncc1)c1cc(S(=O)(=O)N2CCN(c3ccccc3)CC2)ccc1Cl | x | -31 | 12µM* | u | x
Cc1ccc(S(=O)(=O)NCC(=O)NCC2CCCCC2)cc1C | 5 | -9 | -1% | 18% | -4
COc1ccc(C(=O)N(Cc2ccccc2)c2cccc(C)c2)cc1 | 24* | -60* | 38% | 9% | 21
Cc1nc2sc(C(N)=O)c(N)c2c2c1CCCC2 | 1 | u | 14% | 21% | 9
O=C(Nc1ccc(N2CCN(Cc3ccccc3)CC2)cc1)c1ncn[nH]1 | -17 | -10 | 5.9µM* | x | 0
COc1ccccc1-c1cc(C(=O)Nc2cccnc2)no1 | 48* | 2 | 192% | u | 25*
CCN1CCN(c2ccc(NC(=O)c3cc(OC)c(OC)c(OC)c3)cc2)CC1 | -9 | 55 | 6% | -66% | -1

Screening results deposited in PubChem BioAssay by National Center for Advancing Translational Sciences (NCATS).
